The list is not random: actives were taken first. Their share in the collection is about 4%.
CF NFkB inh = blocks PAF-induced NF-kB reporter in cystic fibrosis cells; inhibition, % at 5 µM; KKLEB NF-kB-GFP reporter, GFP fluorescence overnight; actives 0.86% (n = 360,000);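 active = at least 50% inhibition at 5 µM, scaled per plate between neutral and stimulator controls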;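 also: PAF is a Pseudomonas aeruginosa culture filtrate used as stimulus; plate controls were PAF-stimulated DMSO wells for no effect and unstimulated DMSO wells for full effect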
Peg3 prom inh = Peg3 promoter activity inhibition; actives 1.7% (n = 360,000); HeLa PEG-Prom luciferase reporter, luminescence, overnight; inhibition, % at 20 µM; AID 588405;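 active = inhibition of at least 50% at 20 µM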
HIF-2a inh = blocks HIF-2a reporter activity; 786-0 RCC cells HIF-2a reporter, luciferase luminescence, overnight; inhibition, % at 18.8 µM; actives 0.72% (n = 360,000); AID 624352;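 active = inhibition of the luminescence signal of 40% or more relative to plate controls, in a single-dose primary screen at 18.75 µM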
KKLEB tox = CF airway cell cytotoxicity counter-screen. AID 602141. activity change (cytotoxicity), % at 5 µM. actives 0.36% (n = 360,000). KKLEB CF airway cells viability, ATPlite luminescence, overnight; stronger effect = lower value; cells stimulated with P. aeruginosa culture filtrate;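 active = corrected activity change at or below -50% at 5 µM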
TWEAK-Fn14 inh = TWEAK-Fn14 signaling inhibition; AID 1159606; inhibition, % at 10 µM; TWEAK-stimulated Fn14 reporter cells, luciferase luminescence, 8 h; actives 2% (n = 360,000); in the data active = inhibition above about 50%
TROY signal inh = inhibitors of TROY-dependent NF-kB signaling; Q293 LMP1-TROYcd NF-kB luciferase reporter, 4 h; inhibition, % at 10 µM; actives 0.98% (n = 360,000); AID 1347056;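 active = compounds whose plate-normalised and pattern-corrected inhibition of the luciferase reporter signal at the single screening dose is 50% or more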
* marks the source's active call; other numbers are inactive results; . = no result shown.

SMILES | CF NFkB inh | Peg3 prom inh | HIF-2a inh | KKLEB tox | TWEAK-Fn14 inh | TROY signal inh
COc1ccc(OC)c(/C=C(\C)C(=O)c2c(C)cc(C)[nH]c2=O)c1 | 0.0 | 10.6 | 22.3 | 3.0 | 8.1 | 2.1
COc1ccc(C(=O)N/N=C/c2cccc3cccnc23)cc1 | 13.4 | 3.6 | -31.1 | 1.6 | 105.2* | .
COc1cc2c(cc1OC)CN(c1ccc(C(F)(F)F)cn1)CC2 | -13.1 | -87.2 | -203.6 | -3.6 | 50.9* | -10.3
CCCNS(=O)(=O)c1cc2c3c(c1)CCN3C(=O)CC2 | -14.3 | 4.2 | 11.4 | -34.1 | 16.1 | 3.1
CCn1c(=O)c2ccccc2n(Cc2ccccc2C)c1=O | 9.5 | 17.4 | 9.7 | -1.3 | -32.8 | -11.1
COc1ccc(C(CCN2CCCCC2)c2c(OC)cc(OC)c3c(-c4ccccc4)cc(=O)oc23)cc1 (stereo not given) | 19.0 | 96.5* | 12.2 | -9.7 | -2.6 | -6.3
N/C(=N\OC(=O)c1cc(Cl)ccc1Cl)c1ccccn1 | -13.2 | 14.6 | -29.8 | -30.0 | 74.8* | 34.4
Cc1cccc(S(=O)(=O)NC(=O)C2(C)CCN2C(=O)CCC2CCCC2)c1 (stereo not given) | 16.5 | 5.6 | 14.2 | -8.9 | -17.8 | 6.2
Nc1nc(N)c(N=O)c(Nc2cccc(Cl)c2)n1 | . | . | -9.3 | . | 24.8 | 15.8
COC(=O)[C@@]1(Cc2ccccc2)[C@@H]2C(=CC(=O)[C@H]2CC(=O)C(=O)N(C)C)CN1C(=O)c1ccccc1 | 14.1 | 8.7 | 67.8* | 14.3 | 36.8 | 8.4
CC(C)=CCC/C(C)=C/CNC(=O)CC1C[C@H](C(=O)N(C(C)C)C(C)C)[C@@]2(C)c3[nH]c4ccccc4c3CCN2C1=O (stereo not given in full) | 16.8 | 89.3* | -0.4 | -4.2 | 37.3 | -5.7
O=C(NCCc1ccc(Cl)cc1)c1ccc2c(c1)OCCO2 | 0.9 | -99.5 | -138.8 | -12.0 | 54.4* | -0.2
CN1CCN(S(=O)(=O)c2ccc(C(F)(F)F)cc2)C(c2ccccc2)C1 (stereo not given) | 9.7 | 5.0 | 13.3 | -38.3 | 9.9 | -0.3
Cc1cc([N+](=O)[O-])nn1Cc1ccc(C(=O)N/N=C/c2ccc(O)cc2O)cc1 | 23.7 | 56.2* | -2.3 | -18.5 | -12.4 | 14.2
O=C(COC(=O)c1ccc2ccccc2n1)Nc1cccc(S(=O)(=O)NC2=NCCCCC2)c1 | 8.2 | 11.6 | 7.6 | 1.6 | -0.7 | 3.1
CCOc1ccc(C(=O)CCc2nc3ccccc3s2)cc1 | 0.4 | -38.8 | -175.6 | 15.0 | 45.5 | 54.2*
Cc1ccn2cc(-c3ccc(Br)cc3)nc2c1 | -27.0 | -68.9 | -44.6 | -47.3 | 73.4* | 33.1
COc1ccc(-c2nnc3sc(CN4C(=O)c5ccccc5C4=O)nn23)cc1 | -10.4 | 2.4 | 2.8 | 10.0 | 93.3* | 14.4
C[C@@H]1CC=C[C@H]2[C@H]1C(=O)N(Cc1ccccc1)[C@H]2c1ccoc1 | 28.0 | -47.9 | 18.9 | -5.3 | 22.0 | 5.3
COc1ccccc1C(=O)NNC(=O)C12CC3CC(CC(C3)C1)C2 | -2.1 | 28.1 | 22.6 | 4.5 | -12.4 | -4.1
O=C1NC(=O)C(Cc2ccccc2)(c2cccnc2)N1 (stereo not given) | -13.1 | 0.9 | 20.4 | -4.1 | 18.8 | -17.8
Cc1ccsc1C(=O)N1CCC1(C)C(=O)NCCC#N (stereo not given) | 18.1 | 3.9 | 7.5 | -2.8 | -1.0 | 5.8
CO[C@@H]1CN(C)C(=O)c2cc(NS(=O)(=O)c3ccc(C)cc3)ccc2OC[C@H](C)N(Cc2nccs2)C[C@H]1C | . | . | -10.1 | . | . | .
CCC(CO)N=CC1=C(O)CC(c2ccccc2)CC1=O (stereo not given) | -2.1 | 8.6 | 15.1 | -1.2 | 16.8 | 12.4
CCCNC(=O)C1(C)CCCN(Cc2ccc(-c3ccccc3)o2)C1 (stereo not given) | 38.2 | 8.1 | 1.2 | 3.5 | 70.1* | 2.1
Nc1[nH]c(C(=O)c2ccccc2)c(-c2ccncc2)c1C(=O)NCc1ccc(Cl)cc1 | . | . | 9.2 | . | 29.1 | 12.9
COc1ccccc1NC(=O)Nc1ccccc1N1CCOCC1 | -6.6 | 3.6 | -39.7 | 6.8 | 61.1* | 12.3
COc1ccc(/C=C2\SC(=Nc3ccccc3OC)NC2=O)cc1 | 56.5* | 24.1 | -51.2 | -8.3 | 23.6 | 8.1
CCn1c(CCNC(=O)c2ccc(OC)cc2)nnc1SCc1ccc(Cl)cc1Cl | -9.8 | 8.9 | 23.3 | 14.4 | 11.8 | 62.7*
